# NPC1 prom act: qHTS Assay for NPC1 Promoter Activators. 320,000 compounds, 2.4% hits. AID 485313, 2010. Potency, µM (highest dose often 9.22 µM), inactives show at the highest dose activation, usual class: activators. Huh7 NPC1 promoter luciferase reporter, 24 h; further: % of control where 0% means no effect; nearly all actives have a fitted effect of over 60% in size
#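 Luciferase expression driven by the NPC1 promoter was measured in stably transfected Huh7 cells after a 24 h compound incubation, using a luciferase reagent and a luminescence read.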
# FLuc modulator: qHTS profiling assay for firefly luciferase inhibitor/activator using purifed enzyme and Km concentrations of substrates (counterscreen for miR-21 project); Luciferin 4-monooxygenase (Photinus pyralis), P08659; purified FLuc, Km substrates, luminescence inhibition; AID 588342, 2011; 360,000 compounds, 6.9% hits; Potency, µM (titrated, usually from 57.5 µM), inactives show at the highest dose activity change, negative = inhibition, actives largely listed as inhibitors;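 further: plate controls were vehicle for no effect and reference inhibitor for full effect; nearly all actives have a fitted effect of over 55% in size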
# Target sequence (P08659 whole entry, looked up): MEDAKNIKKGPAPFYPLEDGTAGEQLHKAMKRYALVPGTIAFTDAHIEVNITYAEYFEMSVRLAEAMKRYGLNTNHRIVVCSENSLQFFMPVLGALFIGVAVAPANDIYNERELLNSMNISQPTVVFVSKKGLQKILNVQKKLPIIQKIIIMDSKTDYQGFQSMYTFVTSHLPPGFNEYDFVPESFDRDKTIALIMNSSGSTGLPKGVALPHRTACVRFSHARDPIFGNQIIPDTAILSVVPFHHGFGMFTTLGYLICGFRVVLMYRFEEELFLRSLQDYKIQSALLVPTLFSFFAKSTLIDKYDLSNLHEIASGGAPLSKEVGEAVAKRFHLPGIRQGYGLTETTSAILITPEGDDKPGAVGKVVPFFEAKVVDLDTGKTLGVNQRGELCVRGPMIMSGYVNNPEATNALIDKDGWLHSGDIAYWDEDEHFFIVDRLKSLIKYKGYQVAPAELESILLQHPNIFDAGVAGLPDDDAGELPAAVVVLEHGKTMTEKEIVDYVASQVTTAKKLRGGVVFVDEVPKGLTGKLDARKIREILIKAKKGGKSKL
#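 Biochemical qHTS of compounds, final roughly 60 µM downward over six points, against 10 nM purified firefly luciferase using Km concentrations of substrates (10 uM D-luciferin, 10 uM ATP) in Tris acetate pH 7.5 buffer; luminescence output.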
# Rab9 prom act: qHTS Assay for Rab9 Promoter Activators | 320,000 compounds, 2.8% hits | Huh7 Rab9 promoter-luciferase reporter, luminescence, 24 h | Potency, µM (highest dose often 9.22 µM), for the others: at the highest dose activation, negative = inhibition, usual class: activators; further: % of control where 0% means no effect; nearly all actives have a fitted effect of over 60% in size
#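 Using Huh7 cells stably transfected with Rab9 promoter–luciferase, compounds were incubated 24 h at 37 °C, 5% CO2; luciferase luminescence was read 10 min after reagent addition.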
# ELG1 genotoxic: qHTS screen for small molecules that induce genotoxicity in human embryonic kidney (HEK293T) cells expressing luciferase-tagged ELG1; Potency, µM (doses to about 46 µM), for the others: at the top dose activity change, positive = activation, hits mostly activators; 330,000 compounds, 1.3% hits; AID 504466, 2011; HEK293T ELG1-luciferase reporter, luminescence, 16 h; further: % of control where 0% means no effect; nearly all actives have a fitted effect of over 60% in size
#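 Quantitative HTS format in 1536-well plates. HEK293T ELG1-luciferase reporter cells receive test compound and are incubated 16 hr at 37 °C, 5% CO2; ONE-Glo added, 30 min room temperature, then luminescence read.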
# SMN2 splice up: qHTS Assay for Enhancers of SMN2 Splice Variant Expression; HEK293 SMN2-luciferase splicing reporter, luminescence, 30-36 h; Potency, µM (highest dose often 46.1 µM), for the others: top-dose activity change, positive = activation, hits mostly activators; 210,000 compounds, 2.8% hits; AID 1458, 2008; further: % of control where 0% means no effect; nearly all actives have a fitted effect of over 55% in size
#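 HEK293 cells carry an SMN2 […]–luciferase reporter in which exon 7 inclusion puts luciferase in frame. Cells were plated 10-12 h before compound addition, then incubated 30-36 h at 37C. ONE-Glo luminescence was read; sodium butyrate at 4.5 mM final served as control.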
# p53 reactivation: qHTS assay for re-activators of p53 using a Luc reporter. H1299 p53-A138V BP100-luciferase reporter, luminescence, 24 h. Potency, µM (series often up to 92.2 µM), for the others: top-dose activity change, positive = activation, actives largely listed as activators. 320,000 compounds, 0.063% hits; further: % of control where 0% means no effect; nearly all actives have a fitted effect of over 45% in size
#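 H1299 (p53-null), stable ts p53-A138V + BP100-Luc; 1000 cells/well, Opti-MEM/10% FBS; cpd 4 pt, 1:5; 24 h, 37 deg C, 5% CO2; detection reagent 10 min RT; luminescence.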
# Numbers without * were called inactive; ? = inconclusive; . = not tested or not shown; [ ] = another dose, or the depositor's remark. Rows were chosen to be rich in hits. Some 7.4% of all compounds tested hit in one or more screens of this group. The call rests on the fitted dose curve; in most records, active means well fitted curve in the direction sought with a large enough effect; inconclusive means small, poorly fitted or top-dose-only effect, or another doubt; inactive means no such curve, though single readings can be large; an effect the other way counts as inactive or inconclusive. Potency means the concentration at half of the fitted maximal effect.
SMILES,NPC1 prom act,FLuc modulator,Rab9 prom act,ELG1 genotoxic,SMN2 splice up,p53 reactivation
CCOc1ncccc1C(=O)Nc1ccc(C(=O)Nc2ccc(OC)cc2)cc1,-5.4%,3.1%,-4.2%,3.2%,.,-2.2%
Cc1cccc(/C(N)=N/OC(=O)c2ccc(F)cc2)c1,1µM*,0.269µM*,1.58µM*,?,?,?
O=C1/C(=C/N(C(=O)c2ccco2)c2ccc(Br)cc2)Sc2ccccc21,?,0.338µM*,?,11.6µM*,.,?
Cn1c(N)c(C(=O)COC(=O)CCOc2ccc(C(C)(C)C)cc2)c(=O)n(C)c1=O,-3.4%,21.3µM*,8.0%,3.9%,8.7%,1.7%
CCOc1ccc(CNC(=O)Cn2nc(C)c3nn(-c4ccc(Cl)cc4)c(C)c3c2=O)cc1,.,-3.7%,.,.,.,.
Cc1cccn2c(N)c(-c3ccccc3)nc12,?,10.7µM*,3.55µM*,?,27.3%,?
Cc1ccc(C(=O)Nc2cc(C)c(OCC(=O)N3CCOCC3)c(C)c2)cc1,?,0.675µM*,2.82µM*,?,11.2µM*,9.0%
O=C(CSc1nnc(NC(=O)C2CC2)s1)NCc1ccco1,-0.4%,-7.7%,-3.2%,0.3%,24.0%,3.9%
COc1ccc(OCC(=O)OC(C)CN2CCOCC2)cc1 (stereo not given),-1.6%,2.1%,-2.5%,2.4%,2.82µM*,-4.6%
O=C(Nc1ccc2c(c1)OCCO2)c1ccccc1F,0.794µM*,3.38µM*,0.562µM*,1.84µM*,12.6µM*,14.7%
O=C(Nc1cc(Br)ccc1O)c1cc(-c2ccco2)on1,0.3%,-18.0%,-2.3%,25.5%,.,20.8%
COc1ccc(/C=C/c2nnc(NC(C)=O)s2)cc1,1.12µM*,1.9µM*,0.126µM*,2.31µM*,.,2.3%
O=C(NC(=S)Nc1ncc(Br)cc1Br)c1ccccc1,?,21.3µM*,11.0%,?,.,?
O=C(c1ccco1)N1CCN(C(=O)c2cn(-c3ccccc3)nc2-c2ccccc2)CC1,14.4%,6.01µM*,2.8%,5.5%,.,8.9%
CC1CCC(NC(=O)Cn2ncc3ccccc32)CC1 (stereo not given),?,?,?,10.3µM*,?,17.3%
O=C(NCCO)c1ccc(Cl)c(Cl)c1,1.4%,1.3%,-3.9%,4.5%,-0.7%,-2.7%
Cc1occc1C(=O)N/N=C/c1cccc2ccccc12,?,5.36µM*,2.24µM*,7.3µM*,.,?
COc1ccc(-c2cn(Cc3ccc(C(=O)c4ccccc4)cc3)nn2)cc1,?,10.7µM*,?,18.3µM*,.,.
Cc1cc(NCc2ccncc2)ccc1Br,7.0%,-6.0%,15.2%,-0.5%,.,0.1%
O=C(CCC(=O)N(CC(=O)NC1CCCC1)Cc1ccccc1Cl)Nc1nccs1,0.8%,2.5%,1.9%,-0.9%,.,-3.7%
COc1ccccc1NC(=O)Nc1ccc(C)cn1,20.8%,?,7.4%,6.3%,.,8.5%
O=C(NCc1ccc(F)cc1)Nc1ccccc1,?,?,?,?,.,22.0%
Oc1ccc(-c2cnc(-c3ccc(O)cc3)nc2)cc1,1.12µM*,1.07µM*,?,2.91µM*,.,14.1µM*
CC(C)COc1ccc(C(=O)Nc2ccccc2[N+](=O)[O-])cc1,?,?,?,?,15.8µM*,?
Cn1c(SCc2cccc(C#N)c2)nc2ccccc2c1=O,-9.9%,-1.8%,-3.9%,-7.4%,.,-5.1%
O=C(O)/C=C(/C(=O)O)[C@]12CCN3CC4=CCO[C@@H]5CC(=O)N[C@@H]1C5[C@H]4C[C@H]32 (stereo not given in full),.,.,.,.,-3.1%[9.22 µM],.
COc1ccc2oc(=O)c(C(=O)Nc3cccc(C)c3)cc2c1,3.98µM*,3.01µM*,1.58µM*,8.2µM*,.,13.1%
COc1ccc(N(C(=O)c2cccnc2)S(=O)(=O)c2cc(OC)ccc2OC)cc1,0.6%,0.3%,-1.3%,0.6%,.,-8.2%
O=C(CSc1ncccc1-c1nc2ccccc2[nH]1)N1CCN(c2ccccc2F)CC1,-11.1%,19µM*,20.7%,-2.4%,-19.3%,18.5%
COc1cccc(CC(=O)N2CCc3nc(-c4ccc(OC)cc4C)c4c(c3C2)CO[C@@H](c2ccccc2)C4)c1,.,.,.,.,3.9%[9.22 µM],.

# Source: PubChem
